The list is not random: actives were taken first. Their share in the collection is about 12%.
Sm TGR inh: blocks Schistosoma mansoni thioredoxin glutathione reductase. Potency, µM (highest dose often 114 µM), hits mostly inhibitors. AID 485364. hit rate 3% among 360,000. Q962Y6. purified TGR, DTNB reduction, TNB absorbance 405 nm; active means well fitted inhibition curve with a large enough effect; inconclusive means small, poorly fitted or top-dose-only effect; inactive means no such curve, though single readings can be large or run the other way; further: nearly all actives have a fitted effect of over 60% in size
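First, TGR (20 nM dispensed) and NADPH were mixed with compound. Second, a 15 min room-temperature incubation followed. Third, further NADPH and then DTNB were added to start the reaction. Finally, TNB absorbance was monitored kinetically.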
FMDV antiviral: antivirals against foot and mouth disease virus; FMDV antiviral cell-based qHTS; Potency, µM (top dose mostly 57.9 µM), hits mostly inhibitors; hit rate 1.2% among 410,000; AID 1159524; calls by dose curve; tested in HEK293T cells; further: read-out not given here; nearly all actives have a fitted effect of over 45% in size
CHX counter: counter-screen for Shiga toxin inhibitors: cycloheximide protein synthesis inhibition. hit rate 12% among 300,000. cell reporter, cycloheximide protein synthesis inhibition counterscreen. max response, %; in the data active means max response mostly above about 13%, no sharp cut-off; inactive means mostly below about 14%; further: read at 38.3 µM for the half of the compounds with a filed dose
Shiga toxin inh: blocks Shiga toxin action in Vero cells | Vero cells, Shiga toxin protein synthesis inhibition reporter | inhibition, % at 38.7 µM | hit rate 9.2% among 290,000; in the data active means inhibition mostly above about 28%, no sharp cut-off; inactive means mostly below about 43%
Numbers stand for hits; i = inactive; ? = inconclusive; nt = no result given; [ ] = another dose, or the depositor's remark.

SMILES	Sm TGR inh	FMDV antiviral	CHX counter	Shiga toxin inh
Cc1coc(=N)n1CC(=O)c1ccc(Cl)cc1	39.8µM	i	i	i
C=CCC1(CC=C)CCCN1C(=O)c1cc(COc2ccc(F)c(F)c2)on1	?	?	i	i
CCOC(=O)c1cnc2cc(C(F)(F)F)ccc2c1Nc1cc(C)ccc1OC	i	?	nt	nt
O=C1NC(=O)C(=Cc2ccc3ccccc3c2)C(=O)N1	?	i	i	i
Cc1ccc(OCc2cc(C(=O)N3CCc4sccc4C3)no2)cc1C	i	i	i	i
COc1ccc(S(=O)(=O)NCCSCc2ccco2)cc1Cl	32µM	i	i	i
COc1ccc(Br)cc1CNC(=O)c1cc(=O)[nH]c2ccc(S(=O)(=O)N3CCCCC3)cc12	i	i	nt	nt
CCc1ccccc1NC(=O)c1sc(-n2nc(C)c(Cc3ccccc3)c2C)nc1C	i	i	nt	nt
COc1ccccc1C1CN(CC(=O)NCC2OCCc3ccccc32)Cc2ccccc2O1 (stereo not given)	nt	i	nt	nt
CCC(C)Nc1nc(OCC(F)(F)F)nc(OCC(F)(F)F)n1 (stereo not given)	i	i	i	i
COc1cccc(OC)c1OC(=O)/C=C/c1ccc(C)o1	35.5µM	i	i	i
CN(CCc1ccc(Cl)c(Cl)c1)CCN1CCCC1	nt	i	nt	nt
O=C(CSc1nc2ccccc2o1)N1CCCC1	i[11.4 µM]	i	i	i
COc1cccc(C(=O)NCC2Cc3c(F)ccc(-c4ncccn4)c3O2)c1OC (stereo not given)	nt	i	nt	nt
O=C(Nc1ccc(F)cc1F)Nc1csc2ccccc12	i	i	42	117
CC(=O)Nc1ccn(-c2ccccc2)n1	i	i	31.2	51.9
CCCCc1c(-c2ccc(F)cc2)ncn1CCc1ccccc1OC	nt	25µM	nt	nt
CC(=O)N1CCCC1c1nc2ccccc2n1Cc1ccccc1Cl (stereo not given)	i	i	nt	nt
CC1=CC2=NC(=O)/C(=C\c3ccc(-c4ccc(Cl)cc4)o3)C(=N)N2O1	i	nt	17.8	i
O=C(NC1=NCCS1)C1CCN(S(=O)(=O)c2ccc(Cl)cc2)CC1	50µM	i	nt	nt
CC(=O)Nc1ccc(Oc2nc(-c3ccccn3)nc3ccccc23)cc1	i	?	58	54
O=C1CSC(c2ccc3c(c2)OCO3)N1c1ccc(Oc2ccccc2)cc1 (stereo not given)	32µM	i	i	i
Cc1ccccc1NC(=O)c1ccc(-c2ccc(Cl)cc2Cl)o1	i	i	21	i
CCOC(=O)c1c(C)oc2c1c(CN1CCN(CCO)CC1)c(O)c1ccccc12	0.28µM	i	36	118
Cc1ccc(-n2[nH]c3c4c(ccc3c2=O)C(=O)c2ccccc2C4=O)cc1	i	i	i	i
SMILES	Sm TGR inh	FMDV antiviral	CHX counter	Shiga toxin inh
CCCNC(=O)C1CC(=O)N(c2ccc(OCc3ccc(F)cc3)cc2)C1 (stereo not given)	i	i	33.3	112.4
COc1ccc(-c2nc3cnc(Oc4cccc(Cl)c4)nc3n(C3CC3)c2=O)cc1	nt	i	nt	nt
COc1ccc(NC(=O)c2c(NCc3cccc(F)c3)sc3c2CCCC3)c(OC)c1	i	i	nt	nt
COc1ccc([C@]23Cc4cc(OC)c(OC)cc4C(O2)C2=C(CCCC2=O)O3)cc1	3.5µM	nt	i	i
COc1ccccc1NC(=O)NCc1ccc(C)n1C	40µM	i	i	i
CCc1ccc(CN2CCc3nc(N4CCN(c5ccccc5F)CC4)ncc3C2)cc1	i	?	nt	nt
Oc1ccccc1-c1cc(C(F)(F)C(F)F)[nH]n1	i	nt	22.5	28.1
CCCCN(C)C(=O)CN1C(=O)CCn2nc(-c3cn(C)c4ccccc34)cc21	i	i	nt	nt
COC(C(=O)N1CCC(n2nccc2NC(=O)C2CC2)CC1)c1ccccc1 (stereo not given)	i	i	41	107
CC(=O)c1cccc(NC(=O)c2sc(-n3nc(C)c(Cc4ccccc4)c3C)nc2C)c1	i	?	nt	nt
O=[N+]([O-])c1cccc(CSc2nc3ccccc3[nH]2)c1	i	i	13	i
O=C(O)C1=C[C@H](c2ccccc2)C[C@H](OCc2ccc(CO)cc2)O1	?	i	i	i
NC1=NC(=Nc2ccc(Cl)cc2)c2ccccc21	i	i	47	i
COc1cccc(NC(=O)CCSc2ccc3ccccc3n2)c1	i	i	15	i
N#CC1=C(N)Oc2ccc3ccccc3c2C1c1cccnc1 (stereo not given)	39.8µM	?	i	i
O=C1N[C@@H]2[C@H](CCCCC(=O)Oc3ccc([N+](=O)[O-])cc3)SC[C@H]2N1	nt	nt	i	i
CCCC(O)(CCN1CCOCC1)c1ccc(Cl)cc1 (stereo not given)	20µM	i	i	i
CCC(C)NC(=O)COc1ccc(Br)c(C)c1 (stereo not given)	i	i	i	i
O=CNn1cnc2c(oc3nc(-c4ccccc4)cc(-c4ccco4)c32)c1=O	40µM	i	i	i
c1ccc(CSc2ccc(-c3cccnc3)nn2)cc1	i	i	32	98
O=c1c2ccccc2nc2sc(Nc3ccc(F)cc3)nn12	i	i	nt	nt
O=C(CSc1nccc(=O)[nH]1)N1N=C2/C(=C/c3ccco3)CCCC2C1c1ccco1 (stereo not given)	22µM	i	i	i
CCCOC(=O)Nc1cccc(C(C)=O)c1	i	i	i	i
CC1(C)CC(=O)C2=C(C1)OC(N)=C(C#N)C2c1ccccc1[N+](=O)[O-] (stereo not given)	22µM	i	i	i
Cc1cc(C)nc(N/N=C/c2ccc3c(c2)OCCO3)n1	i	i	25	59
SMILES	Sm TGR inh	FMDV antiviral	CHX counter	Shiga toxin inh
CC(=O)Nc1ccc(C2=NN(Cc3nnc(-c4ccccc4)o3)C(=O)SC2)cc1	i	i	i	16.4
CC(NC(=O)/C(C#N)=C/c1cccs1)c1ccccc1 (stereo not given)	i	i	i	i
Cc1ccc(NCc2cc3cc4c(cc3n(CC(=O)Nc3ccc(C)cc3)c2=O)OCCO4)cc1	44.7µM	i	i	i
O=C(Nc1ccccc1)C1=C[C@H](c2ccc3c(c2)OCO3)C[C@H](OCc2ccc(CO)cc2)O1	i	i	72.6	103.6
CS(=O)(=O)c1cnc(-c2ccccc2)nc1Oc1ccc(F)cc1	i	i	i	i
COc1ccc2nc(Nc3ccccc3OC)sc2c1	i	i	32.3	90.2
O=C(CSc1nc2ccccc2c(=O)n1NC(=O)c1ccccc1)c1ccc(Cl)cc1	i	i	34	98
O=C(Nc1ccc(Br)cc1)c1cccc(S(=O)(=O)N2CCc3ccccc32)c1	i	?	nt	nt
Brc1ccc(CSc2nnc(-c3cccnc3)o2)cc1	i	i	i	i
COc1cc(N2CCCC2)ccc1[N+](=O)[O-]	i	i	i	i
O=C(NC1=NCCS1)c1ccccc1Cl	i	i	8.2	i
CC(C)COc1cccc(C(=O)Nc2ccc(-c3nc4ncccc4o3)cc2)c1	?	i	nt	nt
C/C(=N\NC(=O)CCc1ccccc1)C1C(=O)c2ccccc2C1=O	i	i	24	67
N=C1/C(=C/c2ccco2)C(=O)N=C2SC(CC(=O)N3CCCC3)=NN12	i	i	i	i
CC(=O)c1ccc(COC(=O)c2ccccc2NC(=O)C(C)C)cc1	nt	nt	i	i
CCOC(=O)CSc1nc2ccc(NC(=O)c3ccc(F)cc3)cc2s1	i	i	nt	nt
CC(=O)N1CCC[C@H]1C(=O)N1CCc2c(cnc(C)c2CNC(=O)/C=C/c2cccs2)C1	nt	i	nt	nt

Bioassay records: PubChem BioAssay, National Center for Advancing Translational Sciences (NCATS)
